# PubChem BioAssay
# The list shows a part of the results. Records with an inconclusive call do not appear. Activity calls are given as the source filed them.
# Legend:
# [1] = target: Solute carrier family 12 member 5 (Homo sapiens) (UniProt Q9H2X9); assay: KCC2 modulators in sodium-free buffer, confirmation, cell-based, HEK293 KCC2, thallium flux, secondary assay (AID 1713;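 active = thallium flux slope above the same plate's solvent-only control mean plus 3 SD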); settings: FluoZin2 fluorescence, at 10 µM, stronger effect = higher value
# Chain of Solute carrier family 12 member 5 (Homo sapiens) (Q9H2X9 whole entry, looked up): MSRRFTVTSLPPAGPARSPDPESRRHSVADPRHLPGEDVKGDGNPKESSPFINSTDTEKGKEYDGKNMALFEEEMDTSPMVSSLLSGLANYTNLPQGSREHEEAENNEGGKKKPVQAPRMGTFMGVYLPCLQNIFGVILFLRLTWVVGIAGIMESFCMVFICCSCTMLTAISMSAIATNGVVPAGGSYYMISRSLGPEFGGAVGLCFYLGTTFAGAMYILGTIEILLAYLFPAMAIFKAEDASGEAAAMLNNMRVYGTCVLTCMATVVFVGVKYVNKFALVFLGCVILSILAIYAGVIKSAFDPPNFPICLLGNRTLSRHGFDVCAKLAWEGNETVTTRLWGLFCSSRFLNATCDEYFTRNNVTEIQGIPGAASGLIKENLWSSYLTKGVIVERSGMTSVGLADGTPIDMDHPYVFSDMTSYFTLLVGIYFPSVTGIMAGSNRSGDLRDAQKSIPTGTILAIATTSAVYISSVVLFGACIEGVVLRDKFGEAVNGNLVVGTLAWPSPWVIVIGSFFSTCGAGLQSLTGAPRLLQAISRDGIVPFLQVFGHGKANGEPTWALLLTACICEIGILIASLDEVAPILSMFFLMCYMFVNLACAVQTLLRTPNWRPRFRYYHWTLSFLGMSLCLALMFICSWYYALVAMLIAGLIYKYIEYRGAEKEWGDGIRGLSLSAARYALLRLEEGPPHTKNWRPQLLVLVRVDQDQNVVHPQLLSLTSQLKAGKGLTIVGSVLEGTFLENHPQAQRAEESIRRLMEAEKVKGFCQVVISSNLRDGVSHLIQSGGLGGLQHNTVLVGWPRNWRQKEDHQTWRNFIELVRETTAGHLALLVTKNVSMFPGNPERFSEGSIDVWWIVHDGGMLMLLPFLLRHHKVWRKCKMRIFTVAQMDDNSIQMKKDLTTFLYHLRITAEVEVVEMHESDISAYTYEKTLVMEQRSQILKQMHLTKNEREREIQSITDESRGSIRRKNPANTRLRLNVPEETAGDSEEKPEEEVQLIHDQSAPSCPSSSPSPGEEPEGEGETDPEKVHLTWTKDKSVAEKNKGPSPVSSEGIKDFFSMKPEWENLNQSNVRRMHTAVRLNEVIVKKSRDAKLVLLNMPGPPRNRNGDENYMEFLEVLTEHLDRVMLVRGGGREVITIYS
# PubChem AID 1714 = settings: HEK293-KCC2 + bumetanide/ouabain, thallium flux FluoZin2; at 10 µM; stronger effect = higher value
# [2] = target: Solute carrier family 12 member 5 (Homo sapiens) (UniProt Q9H2X9); assay: KCC2 modulators without ouabain present, confirmation, cell-based, HEK293 KCC2, thallium flux, FluoZin2, secondary assay 2 (AID 1715;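 active = thallium flux slope more than 3 SD above or below the plate's solvent-only control mean, mostly below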;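 also: raw slope with 0.1% DMSO as baseline and bumetanide as block control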); settings: HEK293-KCC2, thallium flux FluoZin2 fluorescence; at 10 µM; actives lie on both sides; F/F0 rise rate, 10–20 s post-thallium
# [3] = thallium flux modulation in parental HEK cells, confirmation, counter-screen for KCC2 modulator project, cell-based, counterscreen 1 (AID 1716); settings: HEK293 parental cells, thallium flux FluoZin2, ouabain; at 10 µM; baseline-ratio fluorescence slope, 10–20 s after thallium
# [4] = native HEK Tl+ uptake effects, second counter-screen – HEK cells, counterscreen 2, counter-screen for KCC2 modulator project, confirmation (AID 1718;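 active = thallium flux slope above the same plate's solvent-control mean plus 3 SD in both duplicate wells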;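 also: run without ouabain in cells lacking the KCC2 cotransporter; slope of fluorescence scaled to its starting value between 10 and 20 s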); settings: HEK293 parental, thallium flux FluoZin-2 fluorescence slope; at 10 µM
# [5] = target: Solute carrier family 12 member 5 (Homo sapiens) (UniProt Q9H2X9); assay: KCC2 inhibitors and activators, ouabain retest, confirmation, HEK-KCC2 cells (AID 1717;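 active = thallium flux slope beyond 3 SD from same-plate DMSO control mean in most replicates, usually higher, sometimes lower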;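 also: slope of initial-normalized fluorescence between seconds 10 and 20 after thallium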); settings: HEK293-KCC2, thallium flux FluoZin2 fluorescence, at 10 µM, bidirectional: low = inhibitor, high = activator
# [6] = inhibitors of TNFa-induced NFkB p65 translocation, primary screen, imaging, HUVEC, MLSMR starter and 10KST1 sets (AID 438;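 active = inhibition above 20% together with a positive visual image hit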;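 also: compound added about 3h40 before a 20 min TNFalpha stimulation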;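 as to inhibition: signal is the nuclear over cytoplasmic p65 intensity ratio per well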); settings: HUVEC TNFa-induced p65 nuclear translocation; cell count: measured here: nuclei count (cytotoxicity indicator), at 2.08 µM; inhibition: at 2 µM, stronger effect = higher value, 0% TNFa-plus-vehicle, 100% no-TNFa wells
# [7] = inhibitors of mutant huntingtin aggregation, primary screen, imaging, exon1htt(103Q)mCFP cells, high-content imaging (AID 483;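 active = visual image review flags a hit and inhibition of aggregation exceeds 20%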;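 also: compound exposure lasted 3 days before fixation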;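 as to nuclei count: percent of the per-plate median nuclei count of sample wells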); settings: exon1htt(103Q)mCFP cell line, aggregate imaging, at 2 µM; inhibition of aggregation: stronger effect = higher value; nuclei count: measured here: cell count, toxicity
# [8] = inhibitors of E-selectin induction by TNFa, primary screen, imaging, HUVEC, immunofluorescence, MLSMR starter and 10KST1 sets (AID 487;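 active = visually confirmed hit in the image check and inhibition above 20%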;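 as to inhibition: signal is fraction of cell area covered by stained E-selectin grains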;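 as to nuclei count: 100% = median nuclei count of all wells on the same plate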); settings: HUVEC TNFalpha-induced E-selectin immunofluorescence imaging, at 2 µM; inhibition: stronger effect = higher value; nuclei count: measured here: cell number, toxicity
# [9] = DUSP6 inhibitors restoring Erk phosphorylation by chemical complementation, primary imaging in DUSP6-transfected HeLa (AID 609;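 active = compounds giving at least 50% inhibition in the cell-based MKP-3 phosphatase rescue imaging test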;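 as to inhibition: phospho-Erk level distribution per well compared with pooled transfected vehicle control wells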); settings: HeLa MKP-3 transfected, phospho-Erk imaging KS statistic, at 10 µM, cells stimulated with TPA for 15 min
# [10] = target: Dual specificity protein phosphatase 6 (Homo sapiens) (UniProt Q16828); assay: as above; settings: HeLa MKP-3 transfected, phospho-Erk imaging KS statistic; at 10 µM; stronger effect = higher value; cells stimulated with TPA for 15 min
# Chain of Dual specificity protein phosphatase 6 (Homo sapiens) (Q16828 whole entry, looked up): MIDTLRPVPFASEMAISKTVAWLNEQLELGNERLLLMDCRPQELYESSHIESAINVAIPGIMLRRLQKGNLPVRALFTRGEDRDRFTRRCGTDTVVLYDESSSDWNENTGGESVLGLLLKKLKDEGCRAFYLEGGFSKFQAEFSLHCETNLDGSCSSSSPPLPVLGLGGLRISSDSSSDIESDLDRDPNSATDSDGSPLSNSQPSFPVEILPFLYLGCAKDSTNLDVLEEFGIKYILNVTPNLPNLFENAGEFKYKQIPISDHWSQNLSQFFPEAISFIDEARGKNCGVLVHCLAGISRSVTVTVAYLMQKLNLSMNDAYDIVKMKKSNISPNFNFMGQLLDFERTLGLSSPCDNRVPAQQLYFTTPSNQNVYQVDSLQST
# [11] = target: Voltage-gated potassium channel subunit beta-2 (Rattus norvegicus) (UniProt P62483); assay: KvBeta enzyme negative modulators, primary screen, biochemical, NADPH fluorescence (AID 622;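 active = fluorescence slope higher than the sample average by over 3 SD, cut at about -0.22 in these data, passing the limit was not always enough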;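 also: slope of raw intensity against log time taken from 70 to 1610 s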); settings: recombinant KvBeta, 4-cyanobenzaldehyde reduction, at 10 µM, stronger effect = higher value
# Chain of Voltage-gated potassium channel subunit beta-2 (Rattus norvegicus) (P62483 whole entry, looked up): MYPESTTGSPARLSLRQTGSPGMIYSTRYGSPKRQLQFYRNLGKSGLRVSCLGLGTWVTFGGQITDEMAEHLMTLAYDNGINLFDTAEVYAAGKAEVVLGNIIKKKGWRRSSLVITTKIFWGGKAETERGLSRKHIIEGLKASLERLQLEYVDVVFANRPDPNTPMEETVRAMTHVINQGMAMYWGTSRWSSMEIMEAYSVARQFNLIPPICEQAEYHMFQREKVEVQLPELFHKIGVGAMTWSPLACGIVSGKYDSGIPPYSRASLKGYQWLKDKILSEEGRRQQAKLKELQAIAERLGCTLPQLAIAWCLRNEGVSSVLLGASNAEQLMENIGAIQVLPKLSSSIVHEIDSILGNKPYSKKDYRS
# [12] = target: Voltage-gated potassium channel subunit beta-2 (Rattus norvegicus) (UniProt P62483); assay: KvBeta positive modulators, primary screen, biochemical, NADPH fluorescence (AID 623;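 active = NADPH fluorescence slope more negative than the mean of all samples by about 3 SD, 99.7% confidence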;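 also: fluorescence intensity change per second fitted from 20 to 320 s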); settings: Recombinant KvBeta, NADPH fluorescence decrease slope, 10 min; at 10 µM; stronger effect = lower value
# [13] = target: Muscarinic acetylcholine receptor M4 (Homo sapiens) (UniProt P08173); assay: compounds altering M4/GIRK thallium flux, either direction, primary screen, M4 allosteric agonist project, cell-based, HEK293 M4/GIRK, BTC-AM (AID 625;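 active = fluorescence slope after compound addition differing from the mean of all tested samples at 99.7% confidence, mostly higher but some lower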;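 also: thallium influx through GIRK channels coupled to M4 in HEK293 cells with BTC-AM dye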); settings: at 10 µM, actives lie on both sides
# Chain of Muscarinic acetylcholine receptor M4 (Homo sapiens) (P08173 whole entry, looked up): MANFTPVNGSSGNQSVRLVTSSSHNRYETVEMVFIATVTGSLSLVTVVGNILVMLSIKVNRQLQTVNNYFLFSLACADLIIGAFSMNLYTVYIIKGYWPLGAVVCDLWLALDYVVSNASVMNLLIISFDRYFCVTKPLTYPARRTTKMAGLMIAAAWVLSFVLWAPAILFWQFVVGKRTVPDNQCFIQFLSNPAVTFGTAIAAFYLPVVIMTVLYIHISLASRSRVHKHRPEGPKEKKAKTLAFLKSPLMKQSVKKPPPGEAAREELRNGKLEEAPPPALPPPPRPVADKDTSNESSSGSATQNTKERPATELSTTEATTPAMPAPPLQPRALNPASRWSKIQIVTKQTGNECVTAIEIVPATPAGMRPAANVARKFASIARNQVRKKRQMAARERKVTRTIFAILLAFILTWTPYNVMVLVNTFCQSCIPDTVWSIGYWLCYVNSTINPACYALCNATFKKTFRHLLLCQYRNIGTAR
# [14] = inhibitors of larval lipid processing in zebrafish, primary screen, whole organism, PED6 fluorescence, gall bladder and intestine (AID 686;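 active = a full or partial loss of lipid-probe fluorescence in the fish gall bladder, intestine or both, judged by eye; inactive = no fluorescence loss, or compound toxic to the fish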;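 also: larvae 5 to 7 days old with five fish per well; signal comes from phospholipase A2 cleavage of quenched PED6 carried via bile; overnight exposure to compound and PED6 before scoring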); settings: Zebrafish larvae PED6 lipid processing, fluorescence scoring; screened at 20 µM (by protocol)
# [15] = inhibitors of Chlamydomonas gravitaxis, primary screen, whole organism, Chlamydomonas reinhardtii, WT vs cilia-less mutant, absorbance, 96-well (AID 463189;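 active = inhibition at or above 50% relative to wild type and mutant plate controls; inactive = inhibition below 50%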;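 also: 0% = wild type cc124 cells in DMSO and 100% = ciliumless bld1 mutant cells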); settings: OD600 absorbance, 2 days, at 10 µM, stronger effect = higher value
# [16] = inhibitors of Sendai virus-induced IRF3 signaling, primary screen, TLR/RLR signaling modifier project, cell-based, Sendai virus stimulus, luciferase, 10K MLSCN set (AID 602276;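 active = inhibition at or above 50% at 10 µM; inactive = inhibition below 50%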;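 also: firefly luciferase from ISG56 promoter only with Renilla not read in this screen; 0% = Sendai virus plus DMSO and 100% = medium plus DMSO without virus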); settings: HEK293 RL24 IRF3 luciferase reporter, at 10 µM, stronger effect = higher value
# [17] = inhibitors of poly I:C-induced TLR3 signaling, primary screen, cell-based, poly I:C stimulus, luciferase, 10K MLSCN set (AID 602277;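 active = inhibition of the reporter signal at or above 50%; inactive = inhibition below 50%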); settings: HEK293-TLR3 RL24 IRF3 luciferase reporter, at 10 µM, stronger effect = higher value
structure (smiles),measurement,setting,value
COc1ccc(C2/C=C\CN(S(=O)(=O)c3cccs3)CC(=O)N2Cc2ccc(F)cc2)cc1 (stereo not given),normalised thallium flux (F/F0 slope),[1],0.00741 (inactive)
same,normalized thallium flux,PubChem AID 1714,0.00428 (inactive)
same,normalized thallium flux,[2],0.0313 (inactive)
same,thallium flux rate (normalised fluorescence),[3],0.00682 (inactive)
same,thallium flux slope,[4],0.00998 (inactive)
O=C(N/N=C/c1ccc(Br)o1)c1cncc(Br)c1,normalised thallium flux (F/F0 slope),[1],0.0115 (active)
same,normalized thallium flux,PubChem AID 1714,0.0326 (active)
same,normalized thallium flux,[2],0.0307 (inactive)
same,thallium flux rate (normalised fluorescence),[3],0.0124 (active)
same,thallium flux slope,[4],0.0107 (active)
S=c1ccc2ccccc2[nH]1,normalised thallium flux (F/F0 slope),[1],0.0228 (active)
same,normalized thallium flux,PubChem AID 1714,0.0237 (active)
same,normalized thallium flux,[2],0.0335 (inactive)
same,thallium flux rate (normalised fluorescence),[3],0.0196 (active)
same,"raw Tl+ flux slope (below DMSO = inhibition, above = activation)",[5],0.0247 (active)
same,thallium flux slope,[4],0.0209 (active)
O=C(COC(=O)c1cc([N+](=O)[O-])ccc1NCc1ccccc1)NC1CCCCC1,normalised thallium flux (F/F0 slope),[1],0.00664 (inactive)
same,normalized thallium flux,PubChem AID 1714,0.00478 (inactive)
same,normalized thallium flux,[2],0.0252 (active)
same,thallium flux rate (normalised fluorescence),[3],0.00762 (inactive)
same,"raw Tl+ flux slope (below DMSO = inhibition, above = activation)",[5],0.0168 (active)
same,thallium flux slope,[4],0.0115 (inactive)
O=C(N/N=C/c1coc2ccccc2c1=O)c1cc2ccccc2o1,normalised thallium flux (F/F0 slope),[1],0.0123 (inactive)
same,normalized thallium flux,PubChem AID 1714,0.0194 (active)
same,normalized thallium flux,[2],0.0374 (inactive)
same,thallium flux rate (normalised fluorescence),[3],0.0141 (active)
same,"raw Tl+ flux slope (below DMSO = inhibition, above = activation)",[5],0.0271 (active)
same,thallium flux slope,[4],0.0106 (inactive)
C(=N\n1cnnc1)/c1cccnc1,cell count,[6],581
same,inhibition,[6],0.9% (inactive)
same,inhibition of aggregation,[7],18.4% (inactive)
same,nuclei count,[7],76.7%
same,inhibition,[8],-64.9% (inactive)
same,nuclei count,[8],115%
same,z-score,[9]; measured here: cell density z-score,0.785
same,z-score,[9]; measured here: nuclear c-Myc green intensity z-score,-0.718
same,z-score,"[9]; measured here: nuclear pErk red intensity z-score, stronger effect = higher value",0.742
same,inhibition,[10],1.42% (inactive)
same,fluorescence slope,[11],-0.457 (inactive)
same,NADPH fluorescence slope,[12],-0.000114 (inactive)
same,fluorescence slope,[13],0.00428 (inactive)
same,outcome,[14],inactive
same,normalised thallium flux (F/F0 slope),[1],0.0086 (inactive)
same,normalized thallium flux,PubChem AID 1714,0.00647 (inactive)
same,normalized thallium flux,[2],0.0321 (inactive)
same,thallium flux rate (normalised fluorescence),[3],0.0072 (inactive)
same,"raw Tl+ flux slope (below DMSO = inhibition, above = activation)",[5],0.021 (inactive)
same,thallium flux slope,[4],0.0101 (inactive)
same,inhibition,[15],0.59% (inactive)
same,inhibition,[16],-11.4% (inactive)
same,inhibition,[17],-7.31% (inactive)
COc1ccc(-c2cn(-c3ccc(OC)cc3)c(=S)[nH]2)cc1,normalised thallium flux (F/F0 slope),[1],0.00623 (inactive)
same,normalized thallium flux,PubChem AID 1714,0.0216 (active)
same,normalized thallium flux,[2],0.0299 (inactive)
same,thallium flux rate (normalised fluorescence),[3],0.0163 (active)
same,thallium flux slope,[4],0.0135 (active)
Cc1oc(C(N)=O)cc1COc1ccc(C(N)=O)cc1,normalised thallium flux (F/F0 slope),[1],0.01 (inactive)
same,normalized thallium flux,PubChem AID 1714,0.00743 (inactive)
same,normalized thallium flux,[2],0.0348 (inactive)
same,thallium flux rate (normalised fluorescence),[3],0.00438 (inactive)
same,"raw Tl+ flux slope (below DMSO = inhibition, above = activation)",[5],0.0196 (inactive)
same,thallium flux slope,[4],0.0116 (inactive)
CN(C)S(=O)(=O)c1cccc(NC(=S)N/N=C/C(=O)c2ccccc2)c1,normalised thallium flux (F/F0 slope),[1],0.014 (active)
same,normalized thallium flux,PubChem AID 1714,0.0308 (active)
same,normalized thallium flux,[2],0.0323 (inactive)
same,thallium flux rate (normalised fluorescence),[3],0.0158 (active)
same,"raw Tl+ flux slope (below DMSO = inhibition, above = activation)",[5],0.0279 (inactive)
same,thallium flux slope,[4],0.0129 (active)
O=C(NC(CC(=O)N1CCN(c2ccccc2)CC1)c1ccccc1)c1ccccc1Cl (stereo not given),normalised thallium flux (F/F0 slope),[1],0.00747 (inactive)
same,normalized thallium flux,PubChem AID 1714,0.00528 (inactive)
same,normalized thallium flux,[2],0.0333 (inactive)
same,thallium flux rate (normalised fluorescence),[3],0.00637 (inactive)
same,"raw Tl+ flux slope (below DMSO = inhibition, above = activation)",[5],0.019 (inactive)
same,thallium flux slope,[4],0.00971 (inactive)
O=C(CSCc1ccccc1)N1CCc2ccccc21,normalised thallium flux (F/F0 slope),[1],0.00671 (inactive)
same,normalized thallium flux,PubChem AID 1714,0.00485 (inactive)
same,normalized thallium flux,[2],0.027 (inactive)
same,thallium flux rate (normalised fluorescence),[3],0.0071 (inactive)
same,"raw Tl+ flux slope (below DMSO = inhibition, above = activation)",[5],0.0219 (active)
same,thallium flux slope,[4],0.00997 (inactive)
CSc1sc(C(=O)NNC(=O)c2ccc(Cl)cc2)c2c1C=CCC2,normalised thallium flux (F/F0 slope),[1],0.0166 (active)
same,normalized thallium flux,PubChem AID 1714,0.0484 (active)
same,normalized thallium flux,[2],0.0343 (inactive)
same,thallium flux rate (normalised fluorescence),[3],0.0305 (active)
same,"raw Tl+ flux slope (below DMSO = inhibition, above = activation)",[5],0.0333 (active)
same,thallium flux slope,[4],0.0136 (active)
S=C(NN=C1CCN(Cc2ccccc2)CC1)NC1CCCCC1,normalised thallium flux (F/F0 slope),[1],0.0184 (inactive)
same,normalized thallium flux,PubChem AID 1714,0.00465 (inactive)
same,normalized thallium flux,[2],0.0249 (active)
same,thallium flux rate (normalised fluorescence),[3],0.00811 (inactive)
same,"raw Tl+ flux slope (below DMSO = inhibition, above = activation)",[5],0.0155 (active)
same,thallium flux slope,[4],0.0111 (inactive)
CCOc1ccccc1C1CC(c2ccc(Cl)cc2)Nc2nc(N)nn21 (stereo not given),normalised thallium flux (F/F0 slope),[1],0.0061 (inactive)
same,normalized thallium flux,PubChem AID 1714,0.00475 (inactive)
same,normalized thallium flux,[2],0.0277 (inactive)
same,thallium flux rate (normalised fluorescence),[3],0.00745 (inactive)
same,"raw Tl+ flux slope (below DMSO = inhibition, above = activation)",[5],0.0177 (inactive)
same,thallium flux slope,[4],0.00975 (inactive)
CC(=O)NNC(=O)c1csc(Cc2c(Cl)sc3ccc(Cl)cc23)n1,normalised thallium flux (F/F0 slope),[1],0.00965 (inactive)
same,normalized thallium flux,PubChem AID 1714,0.0419 (active)
same,normalized thallium flux,[2],0.0308 (inactive)
same,thallium flux rate (normalised fluorescence),[3],0.0146 (active)
same,thallium flux slope,[4],0.0112 (active)
O=C(CSC1=NCCS1)Nc1nc(-c2ccccc2)cs1,normalised thallium flux (F/F0 slope),[1],0.0102 (inactive)
same,normalized thallium flux,PubChem AID 1714,0.00549 (inactive)
same,normalized thallium flux,[2],0.0253 (active)
same,thallium flux rate (normalised fluorescence),[3],0.00757 (inactive)
same,"raw Tl+ flux slope (below DMSO = inhibition, above = activation)",[5],0.0163 (active)
same,thallium flux slope,[4],0.0115 (inactive)
C=CCn1c(=S)[nH]c2scc(-c3ccco3)c2c1=O,normalised thallium flux (F/F0 slope),[1],0.0122 (active)
same,normalized thallium flux,PubChem AID 1714,0.0771 (active)
same,normalized thallium flux,[2],0.0916 (active)
same,thallium flux rate (normalised fluorescence),[3],0.0914 (active)
same,"raw Tl+ flux slope (below DMSO = inhibition, above = activation)",[5],0.0814 (active)
same,thallium flux slope,[4],0.0843 (active)
